Where “and” joins values, the source holds several entries; their conditions need not be identical. Identical values can stand only once. Compounds without any hit were thinned out: in the full panel of roughly 83,000, 20% have a hit.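 Step 1: grow cells in 96-well plates. Step 2: add test compound at a single concentration. Step 3: incubate 48 h. Step 4: record percent growth.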 A number with no mark means an inactive call. Calls of active or inactive are those of the source. The calls were made as follows: active = growth percent below 10; inactive = the rest.
What was measured:
Assay in all cases: NCI-60 one-dose screen, 48 h (100 = growth as untreated, 0 = no growth, -100 = all killed)
HT29 colon = conditions: 10 µM unless noted
SNB-75 CNS = conditions: 10 µM unless noted
SNB-19 CNS = conditions: 10 µM unless noted
U251 CNS = conditions: 10 µM unless noted
SK-MEL-5 melanoma = conditions: 10 µM unless noted
UACC-62 melanoma = conditions: 10 µM unless noted
LOX IMVI melanoma = conditions: 10 µM
SK-MEL-28 melanoma = conditions: 10 µM unless noted
EKVX NSCLC = conditions: 10 µM unless noted
SN12C renal = conditions: 10 µM unless noted
TK-10 renal = conditions: 10 µM unless noted
ACHN renal = conditions: 10 µM unless noted
CAKI-1 renal = conditions: 10 µM unless noted
A498 renal = conditions: 10 µM unless noted
CCRF-CEM leukemia = conditions: 10 µM unless noted
MOLT-4 leukemia = conditions: 10 µM unless noted
PC-3 prostate = conditions: 10 µM unless noted
SK-MEL-2 melanoma = conditions: 10 µM unless noted
UO-31 renal = conditions: 10 µM unless noted

Structure (SMILES)	growth (HT29 colon)	growth (SNB-75 CNS)	growth (SNB-19 CNS) [%]	growth (U251 CNS) [%]	growth (SK-MEL-5 melanoma)	growth (UACC-62 melanoma)	growth (LOX IMVI melanoma)	growth (SK-MEL-28 melanoma)	growth (EKVX NSCLC) [%]	growth (SN12C renal)	growth (TK-10 renal)	growth (ACHN renal) [%]	growth (CAKI-1 renal) [%]	growth (A498 renal)	growth (CCRF-CEM leukemia)	growth (MOLT-4 leukemia)	growth (PC-3 prostate) [%]	growth (SK-MEL-2 melanoma)	growth (UO-31 renal) [%]
O=Nc1ccc2ccccc2c1O	46.8%	120%	97.6	55.9	47.6%	27.1%	7.44% (active)	83.8%	64.1	42.4%	9.55% (active)	69.1	78.1	95.3%	64.5%	91.2%			
Cn1c(COC(=O)NC2CCCCC2)c(COC(=O)NC2CCCCC2)c2ccc3cc(Cl)c(Cl)cc3c21						-50.6% [100 µM] (active)													
COc1cc(/C=C/c2ccnc3ccccc23)cc(OC)c1OC	11.8%	-3.85% (active)			3.09% (active)	38.2%	26.1%	34%	55.3	31%	70.1%	54.7	24.3	18%	43.5%	14.9%	56.1	12.2%	37
Cn1c(-c2ccccc2)c(/C=C/C2=[N+](C)c3ccccc3C2(C)C)c2ccccc21	0.701% (active)	20.6%	18.5			-3.73% (active)	14.8%	22.5%	20	7.02% (active)	3.06% (active)	18.2	35.6	3.03% (active)	8% (active)	-10.6% (active)		6.41% (active)	74
CCCCCCCCCCCCN1C(C)=CS/C1=C\C=C\c1scc(C)[n+]1CCCCCCCCCCCC	11%	34.3%	40.2		-83.9% (active)	5.41% (active)	25.9%	47.2%		18.2%	11.9%	38.6	27.5		20%	11.1%		1.51% (active)	62.6
CC(C)(C)CC(C)(C)c1ccc(OCCOCCSC(=N)N)cc1		74.8%	73.6		-70.2% (active)	75.7%	-81% (active)	-57.1% (active)		55%	78%		65.3	75.3%	0.0306% (active)	14.4%	42.6	85%	53.2
O/N=C1\c2ccccc2-c2ccc(F)cc21		91.1%	101	106	99.1%	93.8%	96.6%	111%			84.8%		94.1	132%	86.5%	71.6%	89.1	97.5%	47.7
O=C(c1ccccc1)N(CCCl)C(=O)N(CCCl)C(=O)c1ccccc1		98.8%	90.5	102	96.2%	93.8%	88.2%	106%		94.1%	103%	94.1	97.3	96.6%	100%	86.3%	88.5	93.5%	82.4
N#Cc1c2ccccc2nc2ccccc12	110%	97.8%	92.1	94.9	94.8%		101%	132%		93.5%			98	67.1%	98.2%	97.1%	91	125%	77.5
Cc1oc2c(C)c3oc(=O)cc(C)c3cc2c1CCl			81.5	82.9	77.6%		56.6%	93.3%	68.4	67.8%	86.1%	78.3	51.8	61.8%	47.6%	63.6%	91	109%	47.6
CCOc1cc2c(cc1O)/C(=N\OC)C[C@@H]1[C@@H]2CC[C@]2(C)[C@@H](O)CC[C@@H]12						-31.9% [100 µM] (active) and -75.8% [100 µM] (active)													
O=C(Nc1ccc(Cl)c(Cl)c1)OCc1ccco1		8.5% (active)	63.3	43.1	30.6%	25.5%		74.1%	56.9	48.8%	58.2%		25.4	71.5%	39.3%	34.1%	54.1	28.9%	
